These results are taken from PubChem BioAssay.

Molecules are shown by their SMILES. Active and inactive are the calls of the source.

A short description of test [1]: small molecules captured by biotinylated probe aFSTL3 – biochemical, small-molecule microarray, fluorescence 635/667, stem cell growth factor project, primary screen (AID 1064).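 Also: measures binding of the biotinylated anti-FSTL3 antibody to printed compounds.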 Conditions: higher = more signal.
Test [2] is described as follows: binders from COS7 lysate, DM2A8 probe, primary screen, torsin A project, cell lysate, small-molecule microarray, fluorescence 635/667 (AID 1065). Conditions: higher = more signal, COS7 lysate expressing mutant human TOR1A.
Test [3] is described as follows: small molecules captured by biotinylated probe aFGF2 – biochemical, small-molecule microarray, fluorescence 635/667, stem cell growth factor project, primary screen (AID 1067).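 Also: measures binding of biotinylated aFGF2 protein to printed compounds on slides; z-score merges feature fluorescence and signal-to-noise across triplicate slides.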 Particulars: higher = more signal.
Test [4] in a line: small molecules captured by biotinylated probe aFGF10 – biochemical, small-molecule microarray, fluorescence 635/667, stem cell growth factor project, primary screen (AID 1071).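 Also: score merges 667 nm spot intensity and signal to noise from triplicate slides.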 Conditions: higher = more signal.
Test [5] has as its target Neurogenic locus notch homolog protein 2 (Homo sapiens) (UniProt Q04721). The test is described as follows: small molecules binding Notch2 protein – biochemical, small-molecule microarray, 635 nm fluorescence, stem cell growth factors, primary screen (AID 1073). Particulars: higher = more signal.
Test [6] has as its target Pro-neuregulin-1, membrane-bound isoform (Homo sapiens) (UniProt Q02297). The test is described as follows: small molecules binding neuregulin-1 protein – biochemical, small-molecule microarray, fluorescence 635/667, psychiatric disease protein project, primary screen (AID 1075).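 Also: score combines 667 nm spot fluorescence with signal to noise.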 Conditions: NRG1 binding, 635 nm fluorescence, higher = more signal.
In test [7] the test system is Neuregulin-1 EGF-like domain. The test is described as follows: small molecules binding NRG1 EGF domain – biochemical, small-molecule microarray, 635 nm fluorescence, primary screen (AID 1081).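 Also: binding of the protein to compounds printed on small-molecule microarray slides.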 Conditions: higher = more signal.
The nature of test [8]: FRG1 expression reporter modulators in myotubes – cell-based, C2C12 myotubes, firefly/Renilla luciferase, luminescence, FRG1 inhibition for FSHD, primary screen (AID 1084). Conditions: FRG1 promoter luciferase, higher = more signal, called active from +8 up or from −8 down.
Test [9] is described as follows: small molecules captured by biotinylated probe aFST – biochemical, small-molecule microarray, fluorescence 635/667, stem cell growth factor project, primary screen (AID 1086).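 Also: score merges 667 nm fluorescence with signal-to-noise of each printed compound spot.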 Particulars: higher = more signal.
The nature of test [10]: binders of probe aHhip on microarray, primary screen, stem cell growth factor project, biochemical, small-molecule microarray, fluorescence 635/667 (AID 1087).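 Also: score merges spot fluorescence at 667nm with spot signal to noise ratio.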 Conditions: higher = more signal.
Test [11] deals with PRMT1 (protein arginine N-methyltransferase 1). As to the kind of experiment: small molecules binding arginine methyltransferase PRMT1 – biochemical, small-molecule microarray, 635 nm fluorescence, primary screen (AID 1088).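 Also: binding of Prmt1 protein to compounds spotted on small-molecule microarray slides.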 Particulars: higher = more signal.
The nature of test [12]: growth effects on S. cerevisiae YJM789 – YJM789 clinical isolate, OD600, 24 h, basal, primary screen (AID 1089).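 Also: growth of clinical yeast isolate S. cerevisiae YJM 789 seeded 1000 cells per well; test concentration not given here.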 Conditions: higher = more signal, called active from +8 up or from −8 down.
Test [13] can be described thus: S. pombe growth modifiers, basal conditions – strain 972, OD600, 24 h, no modulator, primary screen (AID 1090).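 Also: basal condition with compound alone and no growth modifier present; test concentration not given here.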 Conditions: S. pombe 972 growth, higher = more signal, called active from +8 up or from −8 down.
Test [14] can be described thus: budding yeast growth modifiers under rapamycin – strain BY4716, OD600, 96 h, primary screen (AID 1091). Also: test concentration not given here. Particulars: S. cerevisiae BY4716 + rapamycin, higher = more signal, called active from +8 up or from −8 down.
Test [15] addresses Torsin-1A-interacting protein 2 (Homo sapiens) (UniProt Q8NFQ8). As to the kind of experiment: small molecules binding lysate-expressed LULL1 – cell lysate, human LULL1 lysate, 635/667 nm fluorescence, primary screen (AID 1092).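 Also: score merges per-feature 667 nm fluorescence with signal-to-noise.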 Conditions: small-molecule microarray, hLULL1 lysate binding, 635 nm fluorescence; higher = more signal.
Test [16] can be described thus: optical density change of DRC41 E. coli – strain DRC41, OD650, 24 h, E. coli filamentation project, primary screen (AID 1093).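 Also: MC1000 strain lacking acrAB efflux and sulA so SOS filamentation is blocked; test concentration not given here.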 Conditions: E. coli DRC41 growth, higher = more signal, called active from +8 up or from −8 down.
The nature of test [17]: probe aLefty2 binding to arrayed compounds – biochemical, biotinylated probe, 635/667 nm fluorescence, primary screen (AID 1094).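 Also: score merges spot fluorescence near 667 nm with spot signal-to-noise ratio.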 Particulars: small-molecule microarray, higher = more signal.
In test [18] the test system is Noggin (protein binding on small-molecule microarray). The test is described as follows: small molecules binding Noggin protein – biochemical, 635/667 nm fluorescence, primary screen (AID 1095).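 Also: score merges 667 nm feature fluorescence with signal to noise over triplicate slides.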 Conditions: 635 nm fluorescence, higher = more signal.
Test [19] deals with Neurogenic locus notch homolog protein 3 (Homo sapiens) (UniProt Q9UM47). The test is described as follows: small molecules binding NOTCH3 protein – biochemical, 635/667 nm fluorescence, primary screen (AID 1096). Particulars: small-molecule microarray, 635 nm fluorescence, higher = more signal.
Sequence of Neurogenic locus notch homolog protein 3 (Homo sapiens) (Q9UM47 whole entry, looked up): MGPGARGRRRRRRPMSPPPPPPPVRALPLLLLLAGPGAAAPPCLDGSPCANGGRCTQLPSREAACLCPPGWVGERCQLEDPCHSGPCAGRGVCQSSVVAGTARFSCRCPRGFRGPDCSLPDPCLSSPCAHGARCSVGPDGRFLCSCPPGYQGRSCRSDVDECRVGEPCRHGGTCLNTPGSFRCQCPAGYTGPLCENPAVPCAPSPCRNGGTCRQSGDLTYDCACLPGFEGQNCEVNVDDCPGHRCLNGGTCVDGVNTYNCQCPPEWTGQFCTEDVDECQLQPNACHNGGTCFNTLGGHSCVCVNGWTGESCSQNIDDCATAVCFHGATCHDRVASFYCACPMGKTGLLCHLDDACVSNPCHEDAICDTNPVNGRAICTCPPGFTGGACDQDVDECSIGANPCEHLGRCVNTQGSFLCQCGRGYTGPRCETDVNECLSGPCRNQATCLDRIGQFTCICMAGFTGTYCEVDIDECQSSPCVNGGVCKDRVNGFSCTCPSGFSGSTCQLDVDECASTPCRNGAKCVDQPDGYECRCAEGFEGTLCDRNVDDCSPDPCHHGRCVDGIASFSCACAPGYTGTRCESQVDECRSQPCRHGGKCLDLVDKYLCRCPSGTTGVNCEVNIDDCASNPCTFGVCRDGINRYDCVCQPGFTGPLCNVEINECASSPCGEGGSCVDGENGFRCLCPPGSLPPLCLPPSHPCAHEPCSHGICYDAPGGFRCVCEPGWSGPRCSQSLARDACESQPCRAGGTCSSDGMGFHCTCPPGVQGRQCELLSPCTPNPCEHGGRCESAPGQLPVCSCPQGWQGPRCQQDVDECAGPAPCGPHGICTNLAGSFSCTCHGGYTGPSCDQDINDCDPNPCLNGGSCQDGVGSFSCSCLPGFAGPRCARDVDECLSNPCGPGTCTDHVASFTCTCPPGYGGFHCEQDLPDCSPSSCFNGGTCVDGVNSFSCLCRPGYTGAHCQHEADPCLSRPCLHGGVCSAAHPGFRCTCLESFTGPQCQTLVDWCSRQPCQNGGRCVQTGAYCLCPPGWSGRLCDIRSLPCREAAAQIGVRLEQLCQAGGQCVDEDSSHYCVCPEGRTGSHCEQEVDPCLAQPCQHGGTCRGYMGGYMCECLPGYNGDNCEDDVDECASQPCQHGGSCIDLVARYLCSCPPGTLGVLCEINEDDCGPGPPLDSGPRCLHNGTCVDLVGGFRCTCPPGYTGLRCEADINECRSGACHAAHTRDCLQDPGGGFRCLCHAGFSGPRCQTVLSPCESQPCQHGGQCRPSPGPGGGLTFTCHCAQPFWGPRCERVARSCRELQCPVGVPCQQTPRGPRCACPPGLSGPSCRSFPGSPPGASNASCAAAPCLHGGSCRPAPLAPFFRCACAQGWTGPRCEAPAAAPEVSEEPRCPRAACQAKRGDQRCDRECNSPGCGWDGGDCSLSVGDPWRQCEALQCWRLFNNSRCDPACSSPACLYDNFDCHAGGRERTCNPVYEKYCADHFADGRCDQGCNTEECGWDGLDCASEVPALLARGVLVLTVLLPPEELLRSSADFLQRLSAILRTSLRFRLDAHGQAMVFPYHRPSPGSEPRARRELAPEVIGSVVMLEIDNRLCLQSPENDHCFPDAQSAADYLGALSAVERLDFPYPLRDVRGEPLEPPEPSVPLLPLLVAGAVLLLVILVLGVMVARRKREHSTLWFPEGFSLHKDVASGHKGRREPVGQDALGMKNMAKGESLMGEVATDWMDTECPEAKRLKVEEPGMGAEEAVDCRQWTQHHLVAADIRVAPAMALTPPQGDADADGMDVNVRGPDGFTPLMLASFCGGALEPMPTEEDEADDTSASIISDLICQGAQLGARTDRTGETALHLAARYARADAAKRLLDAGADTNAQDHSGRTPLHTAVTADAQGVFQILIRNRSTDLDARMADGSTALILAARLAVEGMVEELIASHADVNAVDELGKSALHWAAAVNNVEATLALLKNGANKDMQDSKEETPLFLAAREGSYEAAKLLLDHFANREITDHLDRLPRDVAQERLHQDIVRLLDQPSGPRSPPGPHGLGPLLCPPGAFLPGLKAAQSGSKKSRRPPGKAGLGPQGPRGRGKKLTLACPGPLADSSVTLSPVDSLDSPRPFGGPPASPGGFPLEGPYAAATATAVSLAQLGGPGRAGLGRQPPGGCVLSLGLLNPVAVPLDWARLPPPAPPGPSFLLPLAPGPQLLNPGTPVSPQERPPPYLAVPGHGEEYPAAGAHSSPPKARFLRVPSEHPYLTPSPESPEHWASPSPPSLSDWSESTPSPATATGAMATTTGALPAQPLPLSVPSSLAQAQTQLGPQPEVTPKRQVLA
Test [20] is described as follows: probe aEGFR binding to arrayed compounds – biochemical, biotinylated probe, 635/667 nm fluorescence, primary screen (AID 1097).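 Also: probe is a biotinylated anti-EGFR antibody binding compounds printed on slides; score combines fluorescence near 667 nm and signal to noise of each spot.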 Particulars: small-molecule microarray, higher = more signal.

Sequence of Neurogenic locus notch homolog protein 2 (Homo sapiens) (Q04721 whole entry, looked up, canonical isoform): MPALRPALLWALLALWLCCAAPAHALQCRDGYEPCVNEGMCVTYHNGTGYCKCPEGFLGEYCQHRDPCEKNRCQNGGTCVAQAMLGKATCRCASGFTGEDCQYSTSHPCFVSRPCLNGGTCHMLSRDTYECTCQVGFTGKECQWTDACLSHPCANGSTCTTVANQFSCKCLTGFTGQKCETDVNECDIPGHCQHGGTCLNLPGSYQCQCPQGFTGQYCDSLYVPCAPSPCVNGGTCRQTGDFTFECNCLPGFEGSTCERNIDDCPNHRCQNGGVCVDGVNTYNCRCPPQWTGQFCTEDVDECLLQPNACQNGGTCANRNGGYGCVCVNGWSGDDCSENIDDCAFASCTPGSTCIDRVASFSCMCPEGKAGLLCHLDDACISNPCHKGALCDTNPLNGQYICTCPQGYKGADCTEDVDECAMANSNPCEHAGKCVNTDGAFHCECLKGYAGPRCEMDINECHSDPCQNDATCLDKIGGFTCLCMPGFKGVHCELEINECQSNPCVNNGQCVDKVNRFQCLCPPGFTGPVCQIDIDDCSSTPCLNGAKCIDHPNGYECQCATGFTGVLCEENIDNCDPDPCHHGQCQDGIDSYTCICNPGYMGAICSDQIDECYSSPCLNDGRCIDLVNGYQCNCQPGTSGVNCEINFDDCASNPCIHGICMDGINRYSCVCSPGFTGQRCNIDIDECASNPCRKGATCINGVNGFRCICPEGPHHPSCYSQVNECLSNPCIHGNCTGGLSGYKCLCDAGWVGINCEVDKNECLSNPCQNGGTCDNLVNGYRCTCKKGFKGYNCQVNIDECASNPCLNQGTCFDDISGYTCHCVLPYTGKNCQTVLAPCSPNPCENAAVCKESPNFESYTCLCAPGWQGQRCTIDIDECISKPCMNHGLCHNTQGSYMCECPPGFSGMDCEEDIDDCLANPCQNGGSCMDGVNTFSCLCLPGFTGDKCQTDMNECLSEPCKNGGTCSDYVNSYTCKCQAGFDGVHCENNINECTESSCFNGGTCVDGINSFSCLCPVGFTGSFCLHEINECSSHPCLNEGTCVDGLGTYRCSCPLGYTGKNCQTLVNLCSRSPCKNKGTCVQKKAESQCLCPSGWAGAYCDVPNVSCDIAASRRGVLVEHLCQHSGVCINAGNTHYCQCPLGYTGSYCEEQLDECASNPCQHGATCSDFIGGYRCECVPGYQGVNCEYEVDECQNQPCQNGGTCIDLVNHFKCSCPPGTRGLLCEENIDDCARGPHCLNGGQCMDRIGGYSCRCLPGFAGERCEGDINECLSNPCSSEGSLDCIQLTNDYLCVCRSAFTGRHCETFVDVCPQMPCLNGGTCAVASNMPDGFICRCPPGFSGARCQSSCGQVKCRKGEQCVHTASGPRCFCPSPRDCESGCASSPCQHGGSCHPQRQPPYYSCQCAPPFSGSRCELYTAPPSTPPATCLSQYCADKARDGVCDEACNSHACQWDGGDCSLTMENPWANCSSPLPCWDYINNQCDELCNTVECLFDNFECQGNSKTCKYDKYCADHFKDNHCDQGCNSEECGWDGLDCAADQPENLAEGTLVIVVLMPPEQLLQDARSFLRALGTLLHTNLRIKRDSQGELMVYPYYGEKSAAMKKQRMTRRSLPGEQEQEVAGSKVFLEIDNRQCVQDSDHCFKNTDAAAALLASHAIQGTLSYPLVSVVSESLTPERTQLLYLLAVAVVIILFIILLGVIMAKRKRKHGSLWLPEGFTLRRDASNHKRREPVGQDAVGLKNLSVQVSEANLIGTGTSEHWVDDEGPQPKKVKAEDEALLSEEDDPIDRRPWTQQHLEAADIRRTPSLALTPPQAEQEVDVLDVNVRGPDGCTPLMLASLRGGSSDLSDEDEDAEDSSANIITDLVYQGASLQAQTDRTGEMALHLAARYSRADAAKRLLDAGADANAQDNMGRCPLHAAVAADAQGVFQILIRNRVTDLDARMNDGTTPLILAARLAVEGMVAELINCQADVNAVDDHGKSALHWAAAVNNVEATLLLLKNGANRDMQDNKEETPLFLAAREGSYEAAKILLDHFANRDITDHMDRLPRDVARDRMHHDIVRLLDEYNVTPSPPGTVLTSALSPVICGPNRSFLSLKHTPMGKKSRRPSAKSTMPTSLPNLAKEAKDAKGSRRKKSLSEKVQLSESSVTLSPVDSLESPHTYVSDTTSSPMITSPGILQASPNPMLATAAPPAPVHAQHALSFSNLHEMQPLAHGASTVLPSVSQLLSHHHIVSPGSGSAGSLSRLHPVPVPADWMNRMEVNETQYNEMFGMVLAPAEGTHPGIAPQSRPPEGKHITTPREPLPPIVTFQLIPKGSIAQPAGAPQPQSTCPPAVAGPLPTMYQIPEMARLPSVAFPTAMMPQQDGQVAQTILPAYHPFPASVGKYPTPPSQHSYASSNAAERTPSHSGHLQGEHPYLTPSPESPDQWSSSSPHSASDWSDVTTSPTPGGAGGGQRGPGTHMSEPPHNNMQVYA

As for `C[C@]1(C(=O)NCc2ccccc2)c2ccccc2C(=O)N(Cc2cc(C(F)(F)F)cc(C(F)(F)F)c2)[C@H]1c1ccc(CO)cc1`, the composite z-score came to 0.158 in test [1]; 1.05 in [2]; 0.168 in test [3]; 0.149 in test [4]; 1.04 in test [5]; 0.196 in [6]. Further, the composite z-score was 1.23 in [7]; 0.185 in test [9]; -0.359 in test [10]; 1.58 in [11]; 1.51 in test [15]; 0.339 in [17]. Moreover, the results for the composite z-score in [18], in test [19] and in test [20] were 0.583, 0.655 and 0.18, respectively. The z-score in test [8] was -1.65 (inactive); in test [12], -2 (inactive); in test [13], -3.22 (inactive); in test [14], -2.11 (inactive); in test [16], 2.13 (inactive).

For `CC(C)C[C@@H]1NC(=O)[C@H](CC(C)C)NC(=O)[C@@]23C(=O)N[C@@H](Cc4ccccc4)C2[C@H](C)[C@@]2(C)O[C@H]2C3/C=C/CC/C=C/CNC1=O` (stereo not given in full), the composite z-score in test [1] was -0.3; in test [2] it was -0.135; in [3], -0.0805; in test [4] it was 0.278; in [5] it was 0.242; in [6], 0.603. Further, the composite z-score was 1 in test [7]; 0.0226 in test [9]; -0.201 in test [10]; 1.54 in test [11]; 2.01 in [15]; -0.26 in test [17]. Besides, the values for the composite z-score in [18], in test [19] and in test [20] were 0.413, 1.08 and -0.0697, respectively. Besides, the z-score is -0.298 (inactive) in test [8]; -0.833 (inactive) in [12]; -2.66 (inactive) in test [13]; -1.74 (inactive) in test [14]; 0.194 (inactive) in [16].

Consider `CN1C2C=C(c3ccc(CO)cc3)C(C3C(=O)N(C(N)=O)C(=O)C32)C1c1cccs1` (stereo not given), for which the composite z-score in [1] is 0.631; in test [2], 0.056; in test [3] it was -0.0566; in [4] it was 0.0657; in test [5], -0.458; in test [6] it was 0.839. In addition, the composite z-score is 1.27 in test [7]; -0.221 in [9]; -0.0645 in test [10]; 0.4 in [11]; 0.813 in [15]; -0.0774 in [17]. Further, the composite z-score in test [18] was 0.198; in [19], -0.25; in [20], -0.0798. Besides, the z-score was 1.02 (inactive) in test [8]; 0.697 (inactive) in test [12]; -1.74 (inactive) in [13]; 1.21 (inactive) in test [14]; 1.22 (inactive) in test [16].

On to `CCCC[C@@H]1C[C@H]1[C@@H](NC(=O)c1cccs1)c1ccc(Cl)cc1`, for which the composite z-score in test [1] was 0.521; in [2], -0.6; in [3], -0.141; in test [4], -0.543; in test [5], -1.45; in test [6], -0.273. Further, the composite z-score in [7] was -0.669; in test [9], -0.531; in test [10], -0.0003; in test [11] it was -0.117; in test [15], 0.795; in [17] it was -0.168. Further, the composite z-score in test [18] was -1.69; in test [19] it was -1.73; in test [20], -0.288. The z-score is 0.902 (inactive) in test [8]; -0.0596 (inactive) in [12]; 0.806 (inactive) in test [13]; 0.413 (inactive) in test [14]; -1 (inactive) in test [16].

Turning to `C=C(C(=O)CC[C@H](OC(=O)c1ccccc1-c1ccccc1C(=O)O)c1ccc(CO)o1)C(C)C`, the composite z-score in [1] is -0.547; in [2] it was -0.113; in test [3], -0.0974; in test [4], 0.959; in [5], -0.0673; in test [6], 1.25. Further, the composite z-score in [7] was 1.33; in [9] it was 0.0357; in test [10] it was -0.0645; in test [11], 1.33; in test [15], 0.662; in test [17] it was -0.19. The composite z-score in test [18] was 1.67; in [19], 0.951; in [20] it was -0.101. In addition, the z-score in [8] was 0.112 (inactive); in test [12], 1.44 (inactive); in [13] it was -0.197 (inactive); in [14] it was 0.782 (inactive); in test [16] it was -0.309 (inactive).
